Assay results from PubChem BioAssay.
Active and inactive are the calls of the source.

Experiments:
[1] = binders of probe aFSTL3 on microarray, primary screen, stem cell growth factor project, biochemical, small-molecule microarray, fluorescence 635/667 (AID 1064); conditions: higher = more signal;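 also: measures binding of the biotinylated anti-FSTL3 antibody to printed compounds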
[2] = binders from COS7 lysate, DM2A8 probe, primary screen, torsin A project, cell lysate, small-molecule microarray, fluorescence 635/667 (AID 1065); conditions: higher = more signal, COS7 lysate expressing mutant human TOR1A
[3] = binders of probe aFGF2 on microarray, primary screen, stem cell growth factor project, biochemical, small-molecule microarray, fluorescence 635/667 (AID 1067); conditions: higher = more signal;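 also: measures binding of biotinylated aFGF2 protein to printed compounds on slides; z-score merges feature fluorescence and signal-to-noise across triplicate slides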
[4] = binders of probe aFGF10 on microarray, primary screen, stem cell growth factor project, biochemical, small-molecule microarray, fluorescence 635/667 (AID 1071); conditions: higher = more signal;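 also: score merges 667 nm spot intensity and signal to noise from triplicate slides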
[5] = biological target: Neurogenic locus notch homolog protein 2 (Homo sapiens) (UniProt Q04721); test: Notch2 binders on small-molecule microarrays, primary screen, biochemical, small-molecule microarray, 635 nm fluorescence, stem cell growth factors (AID 1073); conditions: Notch2 binding, higher = more signal
[6] = biological target: Pro-neuregulin-1, membrane-bound isoform (Homo sapiens) (UniProt Q02297); test: NRG1 binders on small-molecule microarrays, primary screen, psychiatric disease protein project, biochemical, small-molecule microarray, fluorescence 635/667 (AID 1075); conditions: NRG1 binding, 635 nm fluorescence, higher = more signal;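 also: score combines 667 nm spot fluorescence with signal to noise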
[7] = tested on: Neuregulin-1 EGF-like domain; test: binders of neuregulin-1 EGF-like domain, primary screen, biochemical, small-molecule microarray, 635 nm fluorescence (AID 1081); conditions: small-molecule microarray binding, higher = more signal;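 also: binding of the protein to compounds printed on small-molecule microarray slides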
[8] = FRG1 promoter luciferase signal modulators, primary screen, FRG1 inhibition for FSHD, cell-based, C2C12 myotubes, firefly/Renilla luciferase, luminescence (AID 1084); conditions: higher = more signal, called active from +8 up or from −8 down
[9] = binders of probe aFST on microarray, primary screen, stem cell growth factor project, biochemical, small-molecule microarray, fluorescence 635/667 (AID 1086); conditions: higher = more signal;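 also: score merges 667 nm fluorescence with signal-to-noise of each printed compound spot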
[10] = binders of probe aHhip on microarray, primary screen, stem cell growth factor project, biochemical, small-molecule microarray, fluorescence 635/667 (AID 1087); conditions: higher = more signal;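 also: score merges spot fluorescence at 667nm with spot signal to noise ratio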

Chain of Neurogenic locus notch homolog protein 2 (Homo sapiens) (Q04721 whole entry, looked up, canonical isoform): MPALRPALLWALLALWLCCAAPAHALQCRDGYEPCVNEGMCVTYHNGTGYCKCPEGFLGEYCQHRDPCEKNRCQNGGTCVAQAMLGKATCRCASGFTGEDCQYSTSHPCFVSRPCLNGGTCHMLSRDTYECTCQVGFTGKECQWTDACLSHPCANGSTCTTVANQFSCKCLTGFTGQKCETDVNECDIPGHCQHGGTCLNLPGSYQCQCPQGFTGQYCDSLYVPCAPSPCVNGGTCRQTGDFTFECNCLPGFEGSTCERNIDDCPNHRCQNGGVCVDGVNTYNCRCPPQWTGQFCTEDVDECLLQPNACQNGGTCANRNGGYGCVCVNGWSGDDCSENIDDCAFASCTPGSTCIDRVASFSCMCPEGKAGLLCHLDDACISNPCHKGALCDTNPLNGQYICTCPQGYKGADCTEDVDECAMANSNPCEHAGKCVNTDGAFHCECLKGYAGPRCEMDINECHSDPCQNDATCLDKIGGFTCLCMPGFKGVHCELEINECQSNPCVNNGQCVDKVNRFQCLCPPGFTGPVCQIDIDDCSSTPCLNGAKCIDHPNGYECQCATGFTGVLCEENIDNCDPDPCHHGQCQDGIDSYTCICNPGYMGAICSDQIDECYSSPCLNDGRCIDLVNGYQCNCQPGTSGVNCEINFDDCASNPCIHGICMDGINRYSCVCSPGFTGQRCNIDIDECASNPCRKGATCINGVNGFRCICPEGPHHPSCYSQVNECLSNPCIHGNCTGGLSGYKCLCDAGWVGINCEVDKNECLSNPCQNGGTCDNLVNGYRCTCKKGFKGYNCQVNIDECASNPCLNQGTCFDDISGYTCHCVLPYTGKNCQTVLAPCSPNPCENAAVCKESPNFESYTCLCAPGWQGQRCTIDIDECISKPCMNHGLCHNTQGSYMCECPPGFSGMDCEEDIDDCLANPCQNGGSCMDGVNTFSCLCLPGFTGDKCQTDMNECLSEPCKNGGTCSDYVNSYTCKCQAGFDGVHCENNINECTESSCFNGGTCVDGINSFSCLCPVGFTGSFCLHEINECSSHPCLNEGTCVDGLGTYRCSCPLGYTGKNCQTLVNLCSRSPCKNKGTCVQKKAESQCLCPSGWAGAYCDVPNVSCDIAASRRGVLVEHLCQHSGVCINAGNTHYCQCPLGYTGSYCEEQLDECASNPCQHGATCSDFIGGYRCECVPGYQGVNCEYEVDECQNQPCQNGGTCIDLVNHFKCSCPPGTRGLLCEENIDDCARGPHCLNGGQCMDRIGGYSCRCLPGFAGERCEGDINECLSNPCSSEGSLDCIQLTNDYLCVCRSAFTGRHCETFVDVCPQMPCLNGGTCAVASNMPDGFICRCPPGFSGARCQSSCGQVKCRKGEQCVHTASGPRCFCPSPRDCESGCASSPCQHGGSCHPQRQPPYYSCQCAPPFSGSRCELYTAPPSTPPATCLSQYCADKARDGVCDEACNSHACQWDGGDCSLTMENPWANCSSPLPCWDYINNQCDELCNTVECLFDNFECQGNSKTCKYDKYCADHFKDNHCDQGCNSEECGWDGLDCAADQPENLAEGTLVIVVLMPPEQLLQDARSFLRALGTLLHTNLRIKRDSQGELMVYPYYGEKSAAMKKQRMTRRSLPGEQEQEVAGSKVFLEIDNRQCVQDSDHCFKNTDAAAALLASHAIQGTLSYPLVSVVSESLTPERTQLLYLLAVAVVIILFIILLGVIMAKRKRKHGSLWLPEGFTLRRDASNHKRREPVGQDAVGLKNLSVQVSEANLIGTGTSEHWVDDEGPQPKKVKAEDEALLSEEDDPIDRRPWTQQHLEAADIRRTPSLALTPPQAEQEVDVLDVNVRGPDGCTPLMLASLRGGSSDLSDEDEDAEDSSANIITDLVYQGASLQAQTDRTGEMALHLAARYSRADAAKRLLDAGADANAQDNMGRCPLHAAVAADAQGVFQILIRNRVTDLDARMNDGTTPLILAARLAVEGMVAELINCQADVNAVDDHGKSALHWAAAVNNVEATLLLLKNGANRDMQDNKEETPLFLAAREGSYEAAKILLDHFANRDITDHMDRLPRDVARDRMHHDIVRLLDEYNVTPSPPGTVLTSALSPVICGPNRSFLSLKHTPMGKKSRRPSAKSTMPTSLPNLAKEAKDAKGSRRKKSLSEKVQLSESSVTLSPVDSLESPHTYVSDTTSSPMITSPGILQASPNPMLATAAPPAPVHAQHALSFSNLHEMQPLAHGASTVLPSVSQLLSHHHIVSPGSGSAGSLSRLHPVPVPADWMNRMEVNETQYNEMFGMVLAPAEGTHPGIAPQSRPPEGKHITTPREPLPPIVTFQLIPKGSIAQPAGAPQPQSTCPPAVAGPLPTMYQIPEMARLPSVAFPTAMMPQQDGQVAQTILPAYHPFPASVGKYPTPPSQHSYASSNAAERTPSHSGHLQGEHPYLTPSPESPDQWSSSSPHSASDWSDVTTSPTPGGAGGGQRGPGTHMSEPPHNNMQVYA
Chain of Pro-neuregulin-1, membrane-bound isoform (Homo sapiens) (Q02297 whole entry, looked up, the tested form may be a part, canonical isoform): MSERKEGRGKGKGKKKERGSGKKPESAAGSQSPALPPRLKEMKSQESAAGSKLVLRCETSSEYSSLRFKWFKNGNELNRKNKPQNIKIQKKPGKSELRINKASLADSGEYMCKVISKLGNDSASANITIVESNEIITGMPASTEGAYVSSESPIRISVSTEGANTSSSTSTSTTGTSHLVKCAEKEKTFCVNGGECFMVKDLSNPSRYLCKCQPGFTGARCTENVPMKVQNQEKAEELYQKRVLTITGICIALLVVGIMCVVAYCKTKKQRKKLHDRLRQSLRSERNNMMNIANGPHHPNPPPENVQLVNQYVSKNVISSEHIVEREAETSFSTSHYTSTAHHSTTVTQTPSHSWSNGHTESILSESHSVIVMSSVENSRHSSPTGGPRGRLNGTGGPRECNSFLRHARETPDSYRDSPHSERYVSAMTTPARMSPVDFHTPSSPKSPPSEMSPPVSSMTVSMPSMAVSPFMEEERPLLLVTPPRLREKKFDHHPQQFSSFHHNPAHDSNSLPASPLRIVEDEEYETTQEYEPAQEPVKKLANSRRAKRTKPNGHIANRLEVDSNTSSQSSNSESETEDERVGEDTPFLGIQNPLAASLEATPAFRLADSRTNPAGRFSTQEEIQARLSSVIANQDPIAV

Structure (SMILES)	composite z-score [1]	composite z-score [2]	composite z-score [3]	composite z-score [4]	composite z-score [5]	composite z-score [6]	composite z-score [7]	z-score [8]	composite z-score [9]	composite z-score [10]
C[C@@H]1ON(c2ccccc2)[C@H](c2ccccc2)[C@H]1C(=O)O	-0.0301	0.112	-0.085	0.364	0.0812	-0.515	-0.198	-0.313 (inactive)	-0.0817	0.289
CN1C(=O)C2C(C1=O)C1C=C(c3ccc(CO)cc3)C2C(C2CC2)N1C (stereo not given)	-0.23	0.388	-0.0932	0.0656	-0.337	1.16	0.811	0.0916 (inactive)	-0.176	0.0749
CCOC(=O)C[C@H]1[C@H](OC(=O)c2cc3ccccc3oc2=O)[C@@H](NC(=O)CC(C)C)c2cc(OCCCO)ccc2N1C(=O)Cc1ccc(OC)cc1	-0.699	-0.115	-0.114	0.499	0.508	0.324	0.49	-0.509 (inactive)	0.479	-0.201
COc1ccc(C(=O)Nc2ccc3c(c2)[C@@]2(O[C@H](CCO)[C@@H]([Si](C)(C)c4ccc(OC)cc4)[C@@H]2C)C(=O)N3Cc2ccccc2)cc1	-0.122	0.143	-0.0333	-0.0652	0.562	0.929	1.07	-3.68 (inactive)	0.154	0.2
O=C1OCCC=C[C@H]2OC34C=CCN(c5ccc6ccccc6c5)C(=O)[C@H]3N(CCO)C(=O)[C@@H]4C12 (stereo not given in full)	-0.562	-0.171	-0.119	-0.175	-0.397	-0.863	0.464	0.149 (inactive)	-0.847	-0.672
CN(C)CCCNC(=O)[C@@]1(Cc2ccccc2I)c2ccccc2C(=O)N(C2CCCCC2)[C@H]1c1ccc(CO)cc1	1.13	1.02	0.0676	0.293	1.24	0.418	1.26	-3.32 (inactive)	0.68	0.214
CCN(CC)c1ccc(N2CC=CC34O[C@@H]5C=CCCOC(=O)C5[C@H]3C(=O)N(C(C)CO)[C@@H]4C2=O)cc1 (stereo not given in full)	0.221	0.864	-0.0627	-0.227	-0.371	0.415	1.36	0.725 (inactive)	-0.0426	-0.34
COC(=O)[C@]1(CCC(=O)OC(C)(C)C)N=C(c2ccc(OCCCO)cc2)O[C@@H]1c1ccccc1N=[N+]=[N-]	0.375	-0.135	-0.132	0.171	0.552	0.623	0.908	2.96 (inactive)	0.219	-0.484
C=CCOC(=O)[C@H]1[C@@H]2C(=O)O[C@@H](c3ccccc3)[C@@H](c3ccccc3)N2[C@@H](c2ccc(OCCOC(=O)[C@@H]3C[C@@H]4C(=O)N[C@@H](CCCCNC(C)=O)C(=O)N4[C@@H]3c3cccc(OCCO)c3)cc2)[C@]12C(=O)Nc1ccccc12	0.125	1.67	-0.024	0.489	0.717	1.19	1.3	1.26 (inactive)	0.324	-0.0994
O=C1NC(=O)C2C1C=CC(C(O)c1ccc([N+](=O)[O-])cc1)N2Nc1ccccn1 (stereo not given)	0.0895	-0.0755	-0.0442	0.0525	0.864	0.441	0.554	0.484 (inactive)	-0.16	-0.0074
O=C1O[C@@H](c2ccccc2)[C@@H](c2ccccc2)N2[C@@H](c3ccccc3OCCO)[C@]3(C(=O)Nc4ccc(C#CCCO)cc43)[C@@H](C(=O)NC[C@H](O)c3ccccc3)[C@H]12	0.13	1.2	0.277	0.0012	0.381	1.63	1.36	-2.14 (inactive)	0.372	0.192
C=CCOC(=O)[C@@H]1[C@H]2C(=O)O[C@H](c3ccccc3)[C@H](c3ccccc3)N2[C@H](c2ccc(OCCOC(=O)[C@H]3C[C@H]4C(=O)N5CCC[C@H]5C(=O)N4[C@H]3c3cccc(OCCO)c3)cc2)[C@@]12C(=O)Nc1ccc(I)cc12	-0.0333	0.546	-0.0538	0.441	0.596	0.499	1.2	1.67 (inactive)	0.182	-0.0767
CN(C)CCCNC(=O)[C@@]1(C)c2ccccc2C(=O)N(Cc2ccc(OC(F)(F)F)cc2)[C@H]1c1ccc(CO)cc1	0.462	-0.674	-0.0587	-0.959	-0.538	1.35	0.161	-2.46 (inactive)	-0.329	-0.435
COCCOC(=O)N1C(=O)[C@@]2(c3cc(C#CCCO)ccc31)[C@H](c1ccccc1OCCO)N1[C@H](c3ccccc3)[C@H](c3ccccc3)OC(=O)[C@H]1[C@@H]2C(N)=O	-0.455	-0.0702	-0.0723	0.758	1.3	1.55	1.22	-1.9 (inactive)	0.806	-0.0645
[N-]=[N+]=Nc1ccccc1C[C@]1(C(=O)N2CCOCC2)N=C(c2ccc(OCCCO)cc2)O[C@H]1c1ccccc1N=[N+]=[N-]	-0.214	1.05	0.119	0.499	1.5	1.68	1.36	-2.32 (inactive)	1.53	-0.0237
O=C1[C@@H]2[C@@H](CC(COc3ccccc3)=C([C@H](O)CCc3ccccc3)[C@@H]2CO)C(=O)N1Cc1ccccc1	-0.379	0.364	-0.187	0.0395	0.719	0.433	1.01	-0.643 (inactive)	0.391	0.0176
CCCCC(O)C1C=CC2C(=O)N(c3ccccc3)C(=O)C2N1Nc1ccc(C#N)cc1 (stereo not given)	0.805	-0.472	-0.074	0.226	1.27	1.9	1.41	0.662 (inactive)	0.941	-0.112
O=C(NCC(O)CO)C1N=C(c2ccc(OCCCO)cc2)N(c2ccccc2)O1 (stereo not given)	-0.279	0.657	0.0073	0.643	0.575	-0.168	0.462	3.24 (inactive)	-0.282	0.136
COCCOC(=O)N1C(=O)[C@@]2(c3cc(C#CCCO)ccc31)[C@H](C(N)=O)[C@H]1C(=O)O[C@H](c3ccccc3)[C@H](c3ccccc3)N1[C@@H]2c1ccccc1OCCO	-0.352	0.755	-0.0579	0.658	1.11	1.43	1.19	-0.96 (inactive)	0.52	0.219
CCOC(=O)C1=CC[C@@H](c2ccccc2)N(S(=O)(=O)c2ccc(C)cc2)[C@H]1c1ccccc1I	-0.312	0.215	0.162	0.571	1.48	1.05	1.12	-2.08 (inactive)	1.92	0.0662
COCCOC(=O)N1C(=O)[C@@]2(c3cc(C#CCCO)ccc31)[C@H](c1ccc(OCCO)cc1)N1[C@H](c3ccccc3)[C@H](c3ccccc3)OC(=O)[C@H]1[C@@H]2C(=O)N1CCCCCCC1	3.17	1.15	0.487	1.08	1.37	1.65	1.16	0.278 (inactive)	2.65	3.2
COc1ccc([Si](C)(C)[C@H]2[C@H](CC(=O)N3Cc4ccccc4C[C@H]3CO)O[C@@]3(C(=O)N(c4ccccc4)c4ccccc43)[C@@H]2C)cc1	0.0545	1.37	0.0568	0.748	0.584	1.16	1.16	-2.31 (inactive)	0.381	0.21
COC(=O)[C@]1(Cc2ccccc2)N=C(c2ccc(OCCCO)cc2)O[C@@H]1c1ccccc1CN=[N+]=[N-]	0.278	-0.235	-0.0266	-0.214	0.582	0.718	1.29	1.48 (inactive)	0.693	-0.134
COC(=O)[C@@]1(Cc2ccc(F)cc2)[C@H]2c3cc(C(=O)N4CCCC4)n(CCc4ccccn4)c3C[C@H]2CN1C(=O)c1ccccc1	0.319	-0.439	0.165	0.124	1.43	1.8	1.4	1.23 (inactive)	0.858	-0.201
COCCOC(=O)N1C(=O)[C@@]2(c3cc(C#Cc4ccc(OC)cc4)ccc31)[C@H](c1ccc(OCCO)cc1)N1[C@H](c3ccccc3)[C@H](c3ccccc3)OC(=O)[C@H]1[C@@H]2C(=O)NC[C@H](O)c1ccccc1	1.48	0.628	0.005	0.703	1.15	0.455	1.2	0.848 (inactive)	0.919	0.28
O=C(NCCN1CCOCC1)[C@@H]1c2ccccc2C(=O)N(Cc2ccc(OC(F)(F)F)cc2)[C@H]1c1ccc(CO)cc1	0.224	0.751	-0.0531	-0.315	0.0161	-0.181	0.569	-1.39 (inactive)	-0.236	-0.0645
COC(=O)C(CC#Cc1ccc2c(c1)[C@]1(C(=O)N2)[C@H](c2ccccc2OCCO)N2[C@H](c3ccccc3)[C@H](c3ccccc3)OC(=O)[C@H]2[C@@H]1C(=O)N1CCc2cc(OC)c(OC)cc2C1)C(=O)OC	-0.152	0.179	-0.0087	0.382	1.15	0.834	1.3	-1.14 (inactive)	0.383	-0.374
CC(C)NC(=O)[C@@H]1c2ccccc2C(=O)N(Cc2ccccc2C(F)(F)F)[C@H]1c1ccc(CO)cc1	-0.804	0.313	0.0553	-0.0635	-0.409	-0.774	0.837	-1.26 (inactive)	0.618	-0.668
